Source: PubChem (National Center for Advancing Translational Sciences (NCATS))
Marburg entry inh – qHTS for inhibitors of binding or entry into cells for Marburg Virus; Potency, µM (highest dose often 37.8 µM), inactives show top-dose activity change, negative = inhibition, most hits filed as inhibitors; Marburg virus pseudotyped entry inhibition, cell reporter; 1.8% of 300,000 active; AID 540276, 2011; calls by dose curve; tested in HEK293 cells
LASV entry inh – qHTS for Inhibitors of binding or entry into cells for Lassa Virus. Lassa virus pseudotype entry inhibition, cell reporter. Potency, µM (titrated, usually from 37.9 µM), inactives show at the highest dose activity change, negative = inhibition, most hits filed as inhibitors. 1.2% of 300,000 active; calls by dose curve; tested in HEK293 cells; further: nearly all actives have a fitted effect of over 50% in size
HCV inhibitor – qHTS Assay for Inhibitors of Hepatitis C Virus (HCV). Huh7.5.1 HCVcc-Cre infection, luciferase reporter, 44 h. Potency, µM (doses to about 41.8 µM), without a hit: at the highest dose activity change, negative = inhibition, usual class: inhibitors. 3.4% of 340,000 active
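Reporter virus HCVcc-Cre (~0.5 moi) infects cells exposed to compound; seeding density 1,000 cells/well with 4 h settling beforehand. Luminescence, 15 sec read, taken 44 h post-infection following a 15 min RT substrate incubation.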
Sm TGR inh – qHTS Assay for the Inhibitors of Schistosoma Mansoni Peroxiredoxins. Schistosoma mansoni thioredoxin glutathione reductase (TGR), Q962Y6. purified TGR, DTNB reduction, TNB absorbance 405 nm. Potency, µM (highest dose often 114 µM), for the others: at the top dose activity change, negative = inhibition, usual class: inhibitors. 3% of 360,000 active; further: nearly all actives have a fitted effect of over 60% in size
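Kinetic colorimetric format: TGR-catalysed, NADPH-driven DTNB reduction monitored via TNB absorbance. Enzyme dispensed at 20 nM; compound exposure 15 min at room temperature before reaction start.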
RE007 growth inh – qHTS Assay for Inhibitors of the HIV-1 protein Vpr. S. pombe RE007 Vpr strain, BacTiter-Glo ATP luminescence, 24 h. Potency, µM (highest dose often 92.2 µM), inactives show at the highest dose activity change, negative = less growth, actives largely listed as inhibitors. 0.21% of 360,000 active. AID 651644, 2012; active means well fitted falling curve with a large enough effect; inconclusive means small, poorly fitted or top-dose-only effect; inactive means no such curve, though single readings can be large or run the other way; further: nearly all actives have a fitted effect of over 50% in size
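Fission yeast strain RE007, carrying one chromosomally integrated HIV-1 vpr copy, was seeded at OD 0.01 in PMG+AL medium with 23 nL pinned compound. After 24 h at 30 °C and 99% humidity, viability was read by BacTiter-Glo luminescence.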
FMDV antiviral – High Throughput Screening for Foot and Mouth Disease Virus Antivirals; FMDV antiviral cell-based qHTS; Potency, µM (top dose mostly 57.9 µM), for inactives: top-dose activity change, negative = inhibition, hits mostly inhibitors; 1.2% of 410,000 active; calls by dose curve; tested in HEK293T cells; further: read-out not given here; nearly all actives have a fitted effect of over 45% in size
The depositor's hits bear a star; ? = inconclusive; nt = not tested or not shown; [ ] = dose if it differs, or a comment. Compounds with a hit are over-represented: about 7.2% of the library has one in this group of screens. Unless noted, the call rests on the fitted dose curve; in most records, active means well fitted curve in the direction sought with a large enough effect; inconclusive means small, poorly fitted or top-dose-only effect, or another doubt; inactive means no such curve, though single readings can be large; an effect the other way counts as inactive or inconclusive. On the % scale 0 is the no-effect control and ±100 the full control effect; potency means the concentration at half of the fitted maximal effect.

SMILES	Marburg entry inh	LASV entry inh	HCV inhibitor	Sm TGR inh	RE007 growth inh	FMDV antiviral
Cn1c(SCc2ccccc2)nnc1C1CCCNC1 (configuration not stated)	0%	?	?	45µM*	24%	2%
CCn1c(NC(=O)c2cccc(Cn3cc(Cl)cn3)c2)nc2ccccc21	nt	nt	14µM*	-6%	-3%	?
C=C1C(=O)[C@@]23[C@H](O)C[C@@H]4C(C)(C)CC[C@H](O)[C@]4(C)[C@@H]2C[C@H](O)[C@@H]1[C@H]3O	21µM*	?	2%	10µM*	2%	?
COc1ccc([N+](=O)[O-])cc1Nc1c2ccccc2nc2ccccc12	nt	nt	?	2%	-10%	32µM*
CCN(CC)S(=O)(=O)c1ccc(NC(=O)c2ccc3c(=O)n4c(nc3c2)CCCCC4)cc1	?	?	nt	-4%	nt	28µM*
CCn1c(C(=O)N2CCC(C(=O)NCCc3ccc(C)cc3)CC2)cc2sccc21	1%[46.1 µM]	nt	nt	7%	nt	?
O=C(NC(=S)Nc1cccc2cc(O)ccc12)c1ccco1	-6%[46.1 µM]	-28%[46.1 µM]	-11%	10µM*	-15%	4%
COc1ccc(C2c3c(-c4ccccc4O)n[nH]c3C(=O)N2Cc2ccco2)cc1OC (configuration not stated)	-14%[46.1 µM]	?	-1%	5%	-1%	-3%
Cc1ccc(S(=O)(=O)N/N=C/c2cc(Br)c(C)o2)cc1	0%	1%	-8%	0.1µM*	-24%	36%
O=C1N=C2CCCCC2=C1c1sc(N[S+](=O)([O-])C2CCCCC2)nc1O	16%[46.1 µM]	nt	nt	nt	nt	nt
CCOC(=O)C1CCN(C(=O)c2nn(-c3ccc(OC)c(Cl)c3)c(=O)c3c2c2ccccc2n3C)CC1	-3%[46.1 µM]	?	nt	6%	nt	-23%
CCOC(=O)c1nc(Nc2ccccc2)c2ccccc2n1	4%	1%	?	2%	0%	?
COc1ccc(NS(=O)(=O)c2ccc3c(c2)[C@H]2C=CC[C@H]2[C@@H](c2ccc(C(=O)O)cc2)N3)cc1	?	7%[46.1 µM]	-1%	?	-12%	3%
O=C(OCc1cnc(Cl)s1)c1ccccc1Cl	5%	9%	15%	1%	-18%	5%
O=C(CCCN1C(=O)/C(=C/c2cccc(Br)c2)SC1=S)Nc1cccnc1	?	?	?	-10%	-16%	-2%
CCCOc1ccc(NC(=O)c2c(-c3ccccc3)noc2C)cc1	nt	nt	14%	9%	-17%	-19%
CCNc1nc(NC(C)(C)C)nc(N2CCCCC2)n1	2µM*	?	?	nt	-4%	-29%
O=C(c1ccc(NS(=O)(=O)c2cccs2)cc1)N1CCOCC1	25%	9%	nt	2%	9%	-5%
CC12C=C(C=Cc3ccc(Br)cc3)C(C)(C1)C(c1ccc(Br)cc1)CC2=O (configuration not stated)	-26%[14.2 µM]	11%[14.3 µM]	nt	nt	nt	nt
CC1CN(c2ccccc2)c2nc3c(c(=O)[nH]c(=O)n3C)n2C1 (configuration not stated)	-29%[46.1 µM]	-17%[46.1 µM]	10%	89µM*	4%	-23%
Cc1ccc(CNC(=O)c2cc(S(=O)(=O)N3CCCCC3)cn2C)cc1	nt	?	nt	4%	nt	-6%
Cc1ccccc1OCC(=O)OCc1cc(=O)n2nc(C3CC3)sc2n1	nt	6%[46.1 µM]	nt	4%	nt	30%
CCSc1ccc2c(c1)N(CCCN1CCN(C)CC1)c1ccccc1S2	nt	nt	?	-2%	-2%[18.4 µM]	-7%
COc1ccc(N2CC(C)Cn3c2nc2c3c(=O)[nH]c(=O)n2C)cc1 (configuration not stated)	-11%	-6%	?	3%	26%	-19%
O=C1Nc2ccccc2/C1=C/c1ccccc1F	-8%[46.1 µM]	1%[46.1 µM]	?	0%	-9%	-10%
SMILES	Marburg entry inh	LASV entry inh	HCV inhibitor	Sm TGR inh	RE007 growth inh	FMDV antiviral
CCCC(=O)Nc1nc(-c2ccc3c(c2)CCN3S(C)(=O)=O)cs1	-17%	-2%	13µM*	-12%	11%	nt
C=CCn1c(SCC(=O)N2CC(=O)Nc3ccccc32)nc2scc(-c3cccs3)c2c1=O	?	15µM*	?	0%	-9%	?
COc1ccc(COC(=O)N/N=C2\C[C@@H](O)[C@@H](O)[C@@H]3[C@@H]4C(=O)N(Cc5ccc6c(c5)OCO6)C(=O)[C@@H]4CC[C@@H]23)cc1	4%[14.2 µM]	nt	nt	nt	nt	nt
CC(NC(=O)COC(=O)c1c[nH]c2ccccc12)c1ccccc1 (configuration not stated)	13%	8.9µM*	0%	nt	21%	-20%
Cc1ccc(NC(=O)Nc2nnc(SCC(=O)N3CCC(C)CC3)s2)cc1	nt	20%[46.1 µM]	nt	15%	nt	-6%
COc1ccc(/C=N/NC(=O)c2ccc(CSc3nc(C)cc(C)n3)cc2)cc1O	-23%	-3%	?	7%	-3%	?
CCOc1ncccc1C(=O)Nc1ccc(C)c(S(=O)(=O)N2CCCCCC2)c1	nt	nt	14µM*	0%	8%	-14%
CCCCc1nc2c(c3c1C[C@H](C)OC3)CN(S(=O)(=O)c1ccccc1C(=O)OC)CC2	22%[14.2 µM]	nt	nt	nt	nt	nt
O=C(NC1CCN(Cc2ccccc2)CC1)C1CCN(S(=O)(=O)c2ccc(Cl)cc2)CC1	?	?	10µM*	-15%	-6%	?
CCOc1ccc(NC(=O)CN(c2ccc(CC)cc2)S(=O)(=O)c2c(C)noc2C)cc1	nt	-10%[46.1 µM]	nt	-1%	nt	-26%
CN(Cc1cccc(-c2ccncc2)c1)C(=O)Oc1ccc([N+](=O)[O-])cc1	nt	nt	nt	nt	-16%	22µM*
Cc1ccc(-n2ncc3c(N4CCN(Cc5ccccc5)CC4)ncnc32)cc1C	nt	?	nt	-3%	nt	14µM*
CC(C)c1onc(C(=O)Nc2cccnc2Cl)c1[N+](=O)[O-]	nt	nt	3%	45µM*	-4%	-5%
CCn1c(=O)c2cc(C(=O)N3CCN(c4cccc(OC)c4)CC3)sc2c2ccccc21	?	?	nt	2%	nt	0%
CCN(CC)c1ncnc2c1ncn2Cc1c(Cl)cccc1Cl	?	?	13µM*	-6%	-20%	-17%
O=C(c1ccccc1F)N1c2nc(-c3ccco3)nn2C2(CCCCC2)[C@@H]2CCCC[C@@H]21	?	6%[46.1 µM]	nt	10µM*	nt	?
Cc1cc(Cl)n2nc(C)c(-c3ccc(Cl)cc3)c2n1	?	16µM*	?	?	1%	?
COc1ccc(OCC(O)CNCCOc2ccccc2OC)c(C(C)(C)C)c1 (configuration not stated)	nt	nt	18µM*	-1%	3%	?
CCOc1ccc2nc(SCC(=O)Nc3ccc(F)cc3)nc(-c3ccccc3)c2c1	3%[46.1 µM]	13%[46.1 µM]	nt	9%	nt	-17%
